# Screens deposited in PubChem BioAssay by National Center for Advancing Translational Sciences (NCATS).
# Sampled rows, rich in hits. Any-hit rate of the full collection: about 19%.
# IL-1B inflam inh = inhibitors of inflammasome signaling (IL-1 beta secretion); activity change, % at 57.5 µM; 4.7% of 360,000 active; THP-1 LPS/ATP IL-1B secretion, AlphaLISA, 16 h; active compounds read low; in the data active = activity change below about -50%; inconclusive = mostly about -30% to -49%
#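 Secreted IL-1B measured by AlphaLISA bead assay after 16 h compound exposure of THP-1 cells; compounds (final up to 57.5 uM) added 1 h before LPS (250 ng/mL) and ATP (1.25 mM) stimulation; lower signal means less secretion.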
# HT1080NT lethal = kills 2HG-producing HT-1080-NT fibrosarcoma cells. HT-1080-NT fibrosarcoma viability, CellTiter-Glo ATP luminescence, 48 h. 1.6% of 360,000 active. Potency, µM (titrated, usually from 46.1 µM), without a hit: top-dose activity, negative = less viability, hits mostly cytotoxic;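 also: NT is the 2HG producing partner of a matched IDH1 knockdown line; potency is read from the fitted curve at half-maximal effect; 0% = DMSO-treated cells and -100% = media-only wells without cells; nearly all actives have a fitted effect of over 55% in size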
#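 Read-out is CellTiter-Glo luminescence after 10 minutes at room temperature, following 48 hours' compound treatment of HT-1080-NT cells (750 cells/well, RPMI, 5% FBS, 37 degrees C).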
# HT1080 IDH1KD tx = kills HT-1080 cells with IDH1 knockdown; HT-1080 IDH1 knockdown viability, ATP luminescence, 48 h; Potency, µM (top dose mostly 46.1 µM), for the others: at the highest dose activity, negative = toxicity, actives largely listed as cytotoxic; 2% of 360,000 active;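 also: potency is read from the fitted curve at half-maximal effect; 0% = DMSO wells and -100% = cell-free medium wells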
#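 Luminescent ATP read-out (CellTiter-Glo, 10 min at room temperature) after 48 h compound exposure at 37 °C gave viability of IDH1-knockdown HT-1080 cells. Activity was normalised to DMSO and cell-free wells, then fitted as concentration-response curves.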
# TDP1 cell CPT = DT40-hTDP1 cell growth loss with CPT; chicken DT40 Tdp1-/-;hTDP1 cells + 20 nM CPT, ATP luminescence, 48 h; Potency, µM (series often up to 46.2 µM), for inactives: at the highest dose activity change, negative = growth inhibition, usual class: inhibitors; 12% of 420,000 active; also: potency is read from the fitted curve at half-maximal effect; nearly all actives have a fitted effect of over 55% in size
#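 Chicken DT40 Tdp1-/- cells complemented with human TDP1, 400 cells/well, exposed to compounds plus 20 nM camptothecin for at least 48 h at 37 C; viability read as ATP content by CellTiter-Glo luminescence.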
# ELG1 repair inh = ELG1-dependent DNA repair inhibition. HEK293T ELG1-luciferase reporter, luminescence, 16 h; DNA damage induced by 5-fluorouridine. Potency, µM (series often up to 46.1 µM), for the others: at the highest dose activity change, negative = inhibition, most hits filed as inhibitors. 2.3% of 330,000 active. AID 504467; also: potency is read from the fitted curve at half-maximal effect; nearly all actives have a fitted effect of over 55% in size
#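 Luminescence from the luciferase reporter, measured 30 min after ONE-Glo reagent at room temperature, was the read-out. Beforehand, 2,000 cells per well were exposed for 16 hr at 37 °C to 5-fluorouridine together with compound or vehicle.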
# DT40 TDP1 no CPT = qHTS for Inhibitors of human tyrosyl-DNA phosphodiesterase 1 (TDP1): qHTS in cells in absence of CPT. DT40 Tdp1-/- hTDP1 cells, no CPT, ATP luminescence, 48 h. Potency, µM (series often up to 46.2 µM), inactives show at the top dose activity change, negative = growth inhibition, most hits filed as inhibitors. 15% of 420,000 active; also: potency is read from the fitted curve at half-maximal effect; nearly all actives have a fitted effect of over 55% in size
#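 No-CPT arm: Tdp1-/-;hTDP1 DT40 cells (400/well) plus compounds, incubated ≥48 hr at 37 °C. Readout CellTiter-Glo luminescence.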
# * = called active by the depositor; i = inactive; ? = inconclusive; · = not tested or not shown; [ ] = remark or other dose. Unless noted, calls follow the shape of the dose curve; as a rule, active = well fitted curve in the direction sought with a large enough effect; inconclusive = small, poorly fitted or top-dose-only effect, or another doubt; inactive = no such curve, though single readings can be large; an effect the other way counts as inactive or inconclusive. Unless noted, % is scaled to controls: 0 for no effect and ±100 for the full control effect.
SMILES,IL-1B inflam inh,HT1080NT lethal,HT1080 IDH1KD tx,TDP1 cell CPT,ELG1 repair inh,DT40 TDP1 no CPT
O=C(C(Sc1ccccc1)c1ccccc1)N1CCN(c2ccccc2F)CC1 (stereo not given),-9,-14%,-26%,?,-2%,23µM*
Cc1ccc(CCNC(=O)C2CCCN(S(=O)(=O)c3c(C)noc3/C=C/N(C)C)C2)cc1 (stereo not given),-21,-21%,-16%,?,-4%,?
O=C(COc1cc2oc(=O)c3c(c2cc1Cl)CCC3)NCCCn1ccnc1,-22,2%,2%,-13%,16%,?
COc1ccc(C(=O)N2CCN(CCc3ccccc3)CC2)cc1[N+](=O)[O-],i,-11%,-17%,?,-2%,-20%
COc1ccc([C@H]2C[C@H](O)[C@@H](n3cc(COC(=O)c4ccccc4)nn3)CN2CC2CCCCC2)cc1,-9,?,?,23µM*,·,23µM*
COc1ccc(C(=O)NCC(c2cccs2)N2CCc3ccccc32)c(OC)c1 (stereo not given),13,-1%,-11%,?,?,15µM*
CC1CCCN(C(=O)N2c3ccccc3Sc3ccccc32)C1 (stereo not given),-1,?,10µM*,?,-1%,13µM*
Cc1c(C(=O)N2CCN(Cc3ccc4c(c3)OCO4)CC2)sc2ncnc(N3CCN(c4ccccc4)CC3)c12,-3,0%,?,?,4.6µM*,4.6µM*
CN(Cc1ccccc1F)C(=O)COc1ccc(C(=O)c2ccccc2)cc1,?,-11%,-19%,23µM*,?,21µM*
CC(C)(C)C(=O)c1c(N)[nH]c(C(=O)c2ccccc2)c1-c1ccccc1Br,-14,5%,13%,26µM*,·,16µM*
Nc1nc(N)nc(-c2cc([N+](=O)[O-])ccc2O)n1,6,-3%,-5%,-13%,?,-23%
CCOC(=O)c1c(NC(=O)CCCOc2ccc(C(C)(C)C)cc2)sc2c1CCC2,·,·,·,-16%,·,4%
O=C(NCCC1=CCCCC1)c1cnccn1,3,0%,2%,-12%,?,-24%
CCCCOC(=O)Nc1ccc(S(=O)(=O)Nc2ccc([N+](=O)[O-])cc2)cc1,10,11%,-2%,-7%,16%,-2%
O=Cc1ccc(-c2cccc(C(=O)O)c2)o1,16,-3%,16%,6%,?,-13%
CCOC(=O)c1c(C)c(-c2ccccc2)n(CC(=O)Nc2ccc(OCC)cc2)c1C,·,·,·,-3%,·,-29%
CCOc1c(/C=C(\C#N)C(N)=O)c2ccccc2n1CC,10,-1%,-13%,?,13µM*,?
O=C(O)CCCCCNC(=O)OCC1c2ccccc2-c2ccccc21,-4,1%,3%,4.1µM*,-21%,12µM*
Nc1nc(N)c(N=O)c(Nc2cccc(Cl)c2)n1,?,?,?,5.8µM*,·,10µM*
Cc1noc(C)c1CSCC(=O)N(C)CC(=O)Nc1ccc(F)c(F)c1F,5,1%,0%,-12%,-1%,-18%
O=C(c1ccc2c(c1)OCCO2)N(Cc1cccnc1)c1nc2ccc(Cl)cc2s1,·,·,·,-16%,·,-3%
COc1ccc(OCCCC(=O)Nc2cccc([N+](=O)[O-])c2C)cc1,1,0%,5%,-21%,?,-19%
COc1ccccc1C(=O)NC(=S)N1CCCc2ccccc21,3,-3%,5%,?,?,?
CCC(Oc1ccccc1)C(=O)Nc1ccc(S(=O)(=O)Nc2cc(C)on2)cc1 (stereo not given),3,3%,5%,-9%,-2%,-11%
CC1CCN(S(=O)(=O)c2ccc(NC(=O)c3ccccc3F)cc2)CC1,-14,-2%,-52%,?,-23%,?
SMILES,IL-1B inflam inh,HT1080NT lethal,HT1080 IDH1KD tx,TDP1 cell CPT,ELG1 repair inh,DT40 TDP1 no CPT
CCc1ccc(N(CC(=O)NC(C)C)C(=O)CCC(=O)Nc2nccs2)cc1,?,-1%,3%,-3%,12%,-8%
COc1ccc(F)c(CN2CCC(n3nccc3NC(=O)C3CCOC3)CC2)c1 (stereo not given),27,2%,11%,-8%,5%,-10%
COC(=O)[C@]12CCCCC=C1N(CCC1=CCCCC1)C(=O)[C@H](CC(=O)NCC13CC4CC(CC(C4)C1)C3)C2,0,?,?,?,·,?
CC(COc1ccccc1)NN (stereo not given),·,·,·,-4%,·,-6%
CCc1ccc2occ(CC(=O)Nc3c(C(=O)c4ccc(F)cc4)oc4ccccc34)c2c1,·,·,·,-24%,·,?
Cn1nccc1CNC(=O)c1c(Cl)cnn1C,7,-5%,2%,-3%,18%,-21%
CN1CCc2c(sc(NC(=O)c3ccc([N+](=O)[O-])o3)c2C(N)=O)C1,-98*,6.5µM*,0.58µM*,1.6µM*,?,3.7µM*
O=C(CCC(=O)N1CCN(c2cccc(Cl)c2)CC1)c1cccs1,-7,?,?,?,2%,18µM*
Cn1c(N)c(S(=O)(=O)N2CCN(c3ccccc3)CC2)c(=O)n(C)c1=O,30,5%,9%,-14%,-7%,-9%
CCOc1ccc(C(=O)CCC(=O)Nc2ccc(C)c(S(=O)(=O)N3CCCCC3)c2)cc1,-9,-1%,-17%,-15%,-16%,16µM*
CCCCCCCCn1ccc(=N)cc1,-10,?,-22%,2.1µM*,0.73µM*,1.8µM*
COc1cc2ccccc2cc1C(=O)NNC(=O)c1ccccc1O,·,·,·,·,26µM*,·
CCOC(=O)c1c(C)oc2nc(C)nc(NCc3ccc(OC)cc3OC)c12,·,·,·,?,·,13µM*
Cc1ccccc1N/C(=C(/C(Cl)=C(Cl)Cl)[N+](=O)[O-])n1nnc2ccccc21,-1,-8%,?,16µM*,·,?
CCC(Oc1ccccc1)C(=O)Nc1ncc([N+](=O)[O-])s1 (stereo not given),3,-11%,-5%,?,?,?
Cn1c(-c2ccc(Br)o2)nc2ccccc21,-2,12µM*,18µM*,11µM*,?,10µM*
O=C(CCn1c(=O)c2cccn2c2cccnc21)NCc1ccc(Cl)cc1,·,·,·,-15%,·,?
COc1ccc(-c2cnc(C)o2)cc1S(=O)(=O)Nc1ccc(F)cc1F,·,·,·,1%,·,-22%
